Data reported in PubChem BioAssay AID1347417 (National Center for Advancing Translational Sciences (NCATS), 2020).
Screen size: about 120,000 compounds; about 5,300 (4.4%) were called active. Where a call stands in place of a potency, no number is given. Not shown: some 22% with an inconclusive outcome. The call rests on the fitted dose curve; in most records, active means well fitted inhibition curve with a large enough effect; inconclusive means small, poorly fitted or top-dose-only effect; inactive means no such curve, though single readings can be large or run the other way. The sample as a whole holds a higher share of actives than the screen did.

Assay: qHTS Primary assay for Inhibitors of Plasmodium falciparum Dd2 growth in vitro; further: nearly all actives have a fitted effect of over 65% in size
Settings: P. falciparum Dd2 growth, SYBR Green, 72 h; series mostly up to 28.9 µM
Procedure, shortened: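 Readout: SYBR Green fluorescence, 485 nm excitation, 535 nm emission, after ~16 h lysis at 37C. Before that, Dd2-infected red cells (2.5% hematocrit) grew 72 h with compound, 29 uM top final concentration.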
Potency means the concentration at half of the fitted maximal effect.

Structure (SMILES)	Potency
CCC(C)NC(=O)CN1CN(c2ccccc2)C2(CCN(C(=O)c3ccccc3OC)CC2)C1=O (configuration not stated)	inactive
CCOC(=O)C1(Cc2ccc(F)cc2F)CCCN(Cc2cccc(OC)c2O)C1 (configuration not stated)	3.16 µM (active)
CCCNC(=O)C(NC(=O)c1ccc(OC)cc1)C1CCN(C(=O)c2ccc3c(c2)OCO3)CC1 (configuration not stated)	inactive
O=C(CCc1cc(Cl)no1)N1CCCC(c2nc(C3CCOCC3)no2)C1 (configuration not stated)	inactive
Cc1c(NS(=O)(=O)c2ccc(Cl)cc2)c(=O)n(-c2ccccc2)n1C	inactive
O=C(NC1CCN(Cc2ccccc2)CC1)c1ccc(Cn2c(=O)c3ccccc3n(Cc3cccc(F)c3)c2=O)cc1	7.94 µM (active)
O=C1Nc2ccccc2CC12CCN2Cc1cncs1 (configuration not stated)	inactive
CCOc1cc(=O)n2c(c1C(=O)Nc1cc(Cl)ccc1F)CCCC2	inactive
C[C@]1(CO)C2CC[C@@H](O)[C@@H](CC(=O)N3CC[C@@H](O)C3)[C@]2(C)CC[C@H]1OC(=O)Nc1ccc(Oc2ccccc2)cc1 (some centres not stated)	inactive
O=C(NCc1ccccc1)c1cnc2n1CCN(Cc1c[nH]c3ccccc13)CC2	inactive
CCn1cc(CN2C[C@@H](COC)[C@H](c3nc(COC)no3)C2)cn1	inactive
COCCN1CC[C@H]2CN(C(=O)Cc3ccc(OC)cc3)CC[C@H]2CC1=O	inactive
CC(C)(C)OC(=O)N1CCC(c2c(C(=O)N3CCN(c4cccc(Cl)c4)CC3)cnn2-c2cccc(Cl)c2)CC1	7.08 µM (active)
O=C(NCCc1cn[nH]c1)[C@H]1CCC[C@@H](O)C1	inactive
CN1C(=O)CS(=O)C12CCN(S(=O)(=O)c1ccc(F)cc1)CC2 (configuration not stated)	inactive
NCC(=O)N1CCCC2(Cc3ccccc3CN2C(=O)c2cccc(Cl)c2)C1 (configuration not stated)	11.2 µM (active)
O=C(c1cccs1)N1CCCCCC1CN1CCCC1 (configuration not stated)	1.26 µM (active)
C=CCN(C)C(=O)C[C@@H]1c2nc(NC(=O)c3ccc(C(C)(C)C)cc3)sc2C[C@@H]2[C@](C)(CO)[C@H](O)CC[C@]21C	3.98 µM (active)
O=C(NCCc1ccc(Cl)cc1)c1ccc2nccn2c1	inactive
COc1ccc(CNC(=O)Cn2cccc2-c2nc(-c3ccc(F)cc3)no2)cc1	inactive
COCCn1nc2n(c1=O)CCN(C(=O)c1ccco1)CC2	inactive
COc1ccc(NC(=O)Cn2ccn3nc(-c4ccc(F)cc4)c(CO)c3c2=O)c(OC)c1	inactive
Cn1nc2n(c1=O)CCN(C(=O)C1CC=CCC1)CC2 (configuration not stated)	inactive

Structure (SMILES)	Potency
O=C(Cn1cccc1-c1nc(-c2ccc(F)cc2)no1)Nc1cc(F)cc(F)c1	inactive
O=C(Cn1nc2n(c1=O)CCCC2)Nc1ccc(Cl)cc1	inactive
O=C(NCc1cc(F)cc(F)c1)c1noc(-c2ccc3c(c2)OCO3)n1	inactive
COc1cccc(-c2ccnc3nc(Cc4cc(F)cc(F)c4)nn23)c1	10 µM (active)
C[C@@H](NC(=O)COc1ccccc1)c1c(-c2ccc(F)cc2)noc1C(=O)O	inactive
Fc1ccc(OCc2nc(C3CCNCC3)no2)cc1	inactive
N#Cc1ccc(CN2CCC3(Cc4ccccc4NC3=O)C2)cc1 (configuration not stated)	inactive
O=C(c1ccc2cc[nH]c2c1)N1CCCN(c2cc(-c3ccc(Cl)cc3)[nH]n2)CC1	inactive
O=C(c1ccccc1)N1CCC2(CC1)C(=O)NCN2C(=O)CCCN1CCCC1	inactive
CCCCCC(=O)Nc1nc2c(s1)C[C@@H]1[C@](C)(CO)[C@H](O)CC[C@@]1(C)[C@@H]2CC(=O)N1CCC(C(N)=O)CC1	inactive
COc1ccc(-c2nc(C(C)C)nc3c2CCN([S+](=O)([O-])c2cccc(C(F)(F)F)c2)CC3)cc1	7.08 µM (active)
Cn1cc(CN2CCCN(C(=O)c3ccco3)CC2)c(-c2ccc(C3CCCCC3)cc2)n1	8.91 µM (active)
COc1ccc(Nc2nc(-c3cccc(OC)c3OC)no2)cc1	inactive
CCOc1cccc(CN2CCC3(CC2)CN(C)CC3COC)c1 (configuration not stated)	4.47 µM (active)
COc1cccc(-c2ccnc3nc(-c4ccccc4OC)nn23)c1	inactive
COc1ccc2[nH]c3c(c2c1)CCN(C)C31CCN(C(=O)c2ccoc2)CC1	inactive
CCc1noc(-c2nnn3c2COC(c2ccc(OC)cc2)C3)n1 (configuration not stated)	inactive
COc1ccc(-c2nc(C)nc3c2CN([S+](=O)([O-])c2onc(C)c2C)CC3)cc1	inactive
Cn1c(=O)c(=O)n(C)c2cc(NC(=O)c3ccccc3Br)ccc21	inactive
O=C(CCc1conc1-c1ccccc1F)NCc1cccc(C(F)(F)F)c1	inactive
COC[C@H]1CCCN1C(=O)C(C)[C@@H]1CC[C@@]2(C)CC[C@H](NC(C)=O)[C@@H](C)[C@@H]2[C@H]1O (some centres not stated)	inactive
CC1=C[C@@H](CNC(=O)CC2(CC(=O)O)CCCC2)[C@H](C(C)C)C[C@H]1Cc1nc2c(C)cccc2[nH]1	inactive
CCc1ccc(CNCc2c(C(=O)O)n(Cc3ccc(F)cc3Cl)c3cc(OC)ccc23)cc1	inactive

Structure (SMILES)	Potency
COCCN1C(=O)CC[C@]2(C(=O)NCc3cccs3)CCCC[C@@H]12	inactive
COc1ccc(C(=O)Nc2ccc3nc(N4CCCCC4)cc(C)c3c2)cc1OC	3.16 µM (active)
CC(C)c1nc(CNC(=O)c2ccc(N(C)C)nc2)no1	inactive
CC1=C[C@@H](CN2CCN(CCO)CC2)[C@H](C(C)C)C[C@H]1Cc1nnc(-c2ccc(C)cc2)o1	inactive
CCc1noc(C)c1C(=O)N1CC[C@@H](NC(=O)c2ccccn2)[C@H](O)C1	inactive
CN1C(=O)CC[C@]2(C(=O)NCC3CCCCC3)CCCC[C@@H]12	inactive
CCNc1cc(N2CCC(CCC(=O)N3CCc4ccccc4C3)CC2)ncn1	inactive
COCCOC1CN(C2CCN(C(=O)c3ccc(OC)nc3)CC2)C12CCCCC2 (configuration not stated)	inactive
Cc1oc2ccn(Cc3ccccc3F)c(=O)c2c1C(=O)NCc1cccnc1	inactive
CC(=O)N1CCC(NC[C@@H]2C=C(C)[C@H](Cc3nc4ccccc4n3C)C[C@H]2C(C)C)CC1	4.47 µM (active)
c1cncc(-c2cnc([C@@H]3COCCN3Cc3cnc4ccccc4c3)[nH]2)c1	inactive
COCCCNc1nc2c(S(=O)(=O)c3ccc(C(C)C)cc3)nnn2c2ccccc12	inactive
Cn1cc(-c2ccccc2Oc2ccccc2)c2nc(CN3CCNC(=O)C3)cn2c1=O	inactive
COc1ccc(NC(=O)Cn2c(=O)n(Cc3ccc(C(=O)NCc4ccccc4Cl)cc3)c(=O)c3ccccc32)cc1	10 µM (active)
CCN1CCN(c2ncc3c(n2)CC(c2ccccc2O)CC3=O)CC1 (configuration not stated)	8.91 µM (active)
Cc1ccc(NC(=O)Nc2ccc(C)n(CC(=O)NCCN3CCCC3)c2=O)cc1	inactive
Cc1ccc(Cl)cc1NC(=O)CN1C(=O)NC2(CCC(C)CC2)C1=O (configuration not stated)	inactive
COc1ccc(NC(=O)N2CCC(O)(c3csc(CN4CCc5ccccc5C4)n3)CC2)cc1	inactive
N#CCCN1CCN(C(=O)c2cn3ccnc(-c4ccccc4)c3n2)CC1	inactive
COc1ccc(CNC(=O)c2ccc3c(c2)N(C)C2CCCCN2C3=O)c(OC)c1 (configuration not stated)	inactive
O=C(NCc1ccc(F)cc1)N1CCCC(Cc2noc(-c3ccncc3)n2)C1 (configuration not stated)	inactive
